Laboratory results as given in PubChem BioAssay (Tox21).
Inconclusive results are not listed. A call without a number means that no potency is given here. The source made the active and inactive calls. Calls follow the shape of the dose curve; as a rule, active = well fitted cell-killing curve with a large enough effect in the repeat runs; inconclusive = weak or mixed curves; inactive = flat fitted curve, though single readings scatter.

Test: qHTS RealTime-Glo MT Cell Viability Assay in HepG2 cells - 8 hour (AID 1224873); also: nearly all actives have a fitted effect of over 55% in size
Conditions: RealTime-Glo luminescence; series mostly up to 76.8 µM
Source text: National Center for Advancing Translational Sciences [NCATS]
NIH Chemical Genomics Center [NCGC]
U.S. Environmental Protection Agency [EPA]
National Institutes of Environmental Health Sciences [NIEHS]
National Toxicology Program [NTP]
U.S. Food and Drug Administration [FDA]
Measure of cell viability is critical in the cell-base assay. Analysis of cell viability is necessary for the characterization of cell responses to cytotoxic drugs and environmental stress. A RealTime-Glo MT Cell Viability Assay to monitor cell viability in real time of continues cell culture during 40 hours of compound treatment was used to screen Tox21 10K library compounds in HepG2 cells. The RealTime-Glo MT Cell Viability Assay is a nonlytic, homogeneous, bioluminescent method to measure cell viability in real time using a simple, plate-based method. The assay involves adding NanoLuc luciferase and a cell-permeant prosubstrate to cells in culture. Viable cells reduce the proprietary prosubstrate to generate a substrate for NanoLuc luciferase. This substrate diffuses from cells into the surrounding culture medium, where it is rapidly used by the NanoLuc Enzyme to produce a luminescent signal. The signal correlates with the number of viable cells, making the assay well suited for cytotoxicity studies.
Tox21 Assay Protocol Summary:
The mixture of HepG2 cell suspension and reagents were dispensed at 600cells/6 ul/well in 1536-well tissue culture treated black solid bottom plates using a Multidrop dispenser. After the assay plates were incubated at a 37 C/5% CO2 incubator for 5 hours, 23 nL of compounds dissolved in DMSO, positive and negative controls was transferred to the assay plate by a pintool work station. The plates were incubated at 37 C for 40 hours. The luminescence intensity were measured at 0h, 8h, 16h, 24h, 32h and 40h time points using ViewLux plate reader during compound treatment.

| Structure (SMILES) | Potency |
| --- | --- |
| CCS(=O)(=O)CCSP(=O)(OC)OC | inactive |
| COc1cc(OC)nc(NC(=O)NS(=O)(=O)c2ncccc2OCC(F)(F)F)n1 | inactive |
| ClCCOCOCCCl | inactive |
| C[C@H]1CCC[C@H](O)CCCCCc2cc(O)cc(O)c2C(=O)O1 | inactive |
| CNNC | inactive |
| C#CCN1C(=O)COc2cc(F)c(N3C(=O)C4=C(CCCC4)C3=O)cc21 | inactive |
| Clc1cccc(N2CCNCC2)c1 | inactive |
| CCOC(=O)CP(=O)(OCC)OCC | inactive |
| O=C(O)c1cccc(Cl)c1 | inactive |
| COc1ncc(F)c2nc(S(=O)(=O)Nc3c(F)cccc3F)nn12 | inactive |
| Nc1n[nH]c(N)n1 | inactive |
| CCCSC(=O)Cl | inactive |
| N#CC(Cl)(Cl)Cl | inactive |
| COc1cc2c(cc1OC)[C@@]13CCN4CC5=CCO[C@H]6CC(=O)N2[C@H]1[C@H]6[C@H]5C[C@H]43 | inactive |
| OC(c1ccccc1)(c1ccccc1)C1CCNCC1 | inactive |
| CC(=O)Nc1cc([As](=O)(O)O)ccc1O | inactive |
| CCOC(=O)/C=C(C)/C=C/C[C@@H](C)CCCC(C)C | inactive |
| c1cc[c]([Hg][c]2ccccc2)cc1 | inactive |
| COP(=S)(OC)Oc1c(Cl)cc(C)cc1Cl | inactive |
| CCOP(=S)(OCC)SCSP(=S)(OCC)OCC | inactive |

| Structure (SMILES) | Potency |
| --- | --- |
| CN(N=O)C(N)=O | inactive |
| CSc1nc(N=[N+]=[N-])nc(NC(C)C)n1 | inactive |
| CNC(=O)Oc1cccc(C(C)C)c1 | inactive |
| ClC(Cl)C(Cl)Cl | inactive |
| CC(CC(C#N)(c1ccccc1)c1ccccc1)N(C)C (stereo not given) | inactive |
| CC(C1CC1)C(O)(Cn1cncn1)c1ccc(Cl)cc1 (stereo not given) | inactive |
| O=[N+]([O-])c1cccc(O)c1 | inactive |
| COC(=O)c1ccccc1S(=O)(=O)NC(=O)Nc1nc(C)cc(C)n1 | inactive |
| Cc1cccc(C#N)c1 | inactive |
| CCOP(=S)(OCC)Oc1cc(-c2ccccc2)on1 | inactive |
| C[N+](C)=CCl | inactive |
| O=C(Oc1ccc(Br)cc1)N1CCN2CCC1CC2 | inactive |
| O=C(O)c1ccc2[nH]cc(CCCCN3CC=C(c4ccccc4)CC3)c2c1 | inactive |
| N#CCNCC#N | inactive |
| COC(=O)c1c(C(F)F)nc(C(F)(F)F)c(C2=NCCS2)c1CC(C)C | inactive |
| CCCSP(=O)(OCC)Oc1ccc(Br)cc1Cl (stereo not given) | inactive |
| CCCCOC(=O)c1ccccc1N | inactive |
| CC(C=O)Cc1ccc2c(c1)OCO2 (stereo not given) | inactive |
| CCN(CC)CCOC(=O)C(C)(c1ccccc1)c1ccccc1 | inactive |
| CCC(C)n1c(=O)[nH]c(C)c(Br)c1=O (stereo not given) | inactive |
